Bioassay records: PubChem BioAssay, Broad Institute
esBAF inh – blocks esBAF chromatin remodeling in mouse ES cells. Bmi1-luciferase knock-in reporter, 24 h; 100% = twice the neutral-well signal. reporter increase, % at 12.5 µM. 2% of 350,000 active; in the data active means activation above about 40%; inconclusive means no clear call, values can overlap the other calls;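 further: 0% = median of the plate's neutral control wells and 100% = double that signal; a rise in the Bmi1 reporter signal indicates esBAF inhibition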
MITF TRPM1 HTS – increases MITF-driven TRPM1 promoter luciferase signal; activation, % at 12.5 µM; SK-MEL-5 TRPM1-promoter luciferase, 24 h; % of positive control, neutral wells = 0; 0.75% of 300,000 active;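 active means mean activation of at least 80% with every replicate also reaching 80%; inconclusive means mean reaches 80% but some replicate falls short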;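 further: 0% = neutral control wells and 100% = parthenolide positive control wells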
Wnt act – activates Wnt/beta-catenin signaling in a reporter cell assay | activator, plate reader | activation, % at 9.35 µM | 1.2% of 300,000 active | AID 743398; in the data active means activation above about 30%, passing the limit was not always enough; inconclusive means no clear call, values can overlap the other calls;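 further: 0% = neutral control wells and 100% = positive control wells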
EWS-Fli block – inhibitors of EWS/Fli oncoprotein transcriptional activity; A673 NR0B1-luciferase reporter, viability-normalised; inhibition, % at 12.6 µM; 0.67% of 350,000 active;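 active means mean inhibition of at least 50% after viability correction, with every replicate also passing that limit; inconclusive means mean reaches 50% but only one of two replicates passes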;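 further: firefly luciferase signal divided by Alamar Blue viability fluorescence both relative to DMSO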
MITF TRPM1 inh – reduces MITF-dependent TRPM1 promoter luciferase signal; inhibition, % at 12.5 µM; 0.83% of 330,000 active; AID 488899; SK-MEL-5 TRPM1 promoter luciferase, 24 h;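 active means mean inhibition across replicates of 60% or more, whatever share of single replicates reaches that level; inconclusive means some that reach 60%, reason not given; inactive means mean inhibition across replicates below 60%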
PAX8 inh HTS – lowers PAX8-driven luciferase in RMG-I cells; RMG-I TPO-luciferase reporter, SteadyGlo, 24 h; inhibition, % at 12.6 µM; 1.2% of 360,000 active;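 active means mean replicate inhibition at least 60% with every replicate also reaching 60%; inconclusive means only one of the two criteria is met; inactive means mean below 60% and not all replicates reaching 60%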;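 further: luciferase light reporting Pax8 driven TPO promoter activity; plate controls were median of neutral control wells for no effect and mitoxantrone controls for full effect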
Numbers without * were called inactive; ? = inconclusive; . = no result shown; ! = not confirmed by another sample. An excerpt weighted towards active compounds, which were near 4% of everything screened.

SMILES | esBAF inh | MITF TRPM1 HTS | Wnt act | EWS-Fli block | MITF TRPM1 inh | PAX8 inh HTS
c1ccc(-c2noc(-c3cccnc3)n2)cc1 | 22 | 77 | ? | . | -74 | .
COc1ccc(CC2=CC(=O)c3ccccc3C2=O)cc1 | -12 | -12 | 0 | 69* | 8 | 18
C[C@H](CO)N1C[C@H](C)[C@H](CN(C)Cc2ccc(-c3ccccc3)cc2)Oc2ccc(NC(=O)Cc3ccccc3)cc2CC1=O | -3 | . | . | 31 | . | 66*
Cc1[nH]nc(-c2cccnc2)c1N=NN(C)C | . | -74 | -1 | 55* | 72* | 71*
CCC1N=C(SC)NC(C)=C1C(=O)c1ccccc1 (stereo unspecified) | . | 2 | 0 | 0 | 4 | 1
COC(=O)c1ccc2nc(-c3ccc(Cl)cc3)c(Cc3ccc(OC)cc3C)n2c1 | . | . | -3 | -22 | . | -45
COc1ccccc1-c1ccc(Nc2ccc(C(=O)N3CCOCC3)cc2)nn1 | 9 | 3 | . | . | -1 | .
Clc1ccsc1-c1csc(-c2cccnc2)n1 | 70* | 11 | . | . | -8 | .
CS(=O)(=O)Nc1ccc2c(c1)[C@@H]1C[C@@H](CC(=O)NCc3ccncc3)O[C@@H](CO)[C@@H]1O2 | 1 | . | . | -6 | . | -12
Cc1ccc(S(=O)(=O)N(C)C[C@H]2OCCCC[C@H](C)Oc3ccc(NS(=O)(=O)c4cn(C)cn4)cc3C(=O)N([C@H](C)CO)C[C@@H]2C)cc1 | -5 | . | . | 0 | . | -13
C[C@@H]1CN([C@@H](C)CO)C(=O)c2cccc(NS(=O)(=O)c3cn(C)cn3)c2O[C@@H]1CN(C)S(=O)(=O)c1ccc(Cl)cc1 | 1 | . | . | -5 | . | 17
C[C@@H]1CN([C@@H](C)CO)C(=O)c2cccc(N(C)C)c2O[C@H]1CN(C)Cc1ccncc1 | 2 | . | . | -3 | . | -17
CCC(=O)Nc1ccc2c(c1)C(=O)N(C)C[C@@H](OC)[C@@H](C)CN(C(=O)NC(C)C)[C@@H](C)CO2 | 0 | . | . | -2 | . | .
O=C(CC(F)(F)F)N1C[C@H]2[C@@H](c3ccccc31)[C@H](CO)N2C(=O)CN1CCOCC1 | -6 | . | . | 0 | . | 3
CN(C)CC(=O)N1CCCCN2[C@@H](CO)[C@@H](c3ccc(/C=C/c4ccccc4)cc3)[C@@H]2C1 | -7 | . | . | 3 | . | 72*
CCOC(=O)CSc1nc2cc(C)cc(C)c2cc1C#N | 24 | 43 | . | . | -39 | .
CCCC#Cc1ccc([C@@H]2[C@@H](CO)N3C(=O)CN(C(=O)CN4CCOCC4)C[C@@H]23)cc1 | . | . | . | -5 | . | .
O=C(c1ccncc1)N1CC(=O)N2[C@H](C1)[C@H](c1ccc(-c3cccnc3)cc1)[C@@H]2CO | . | . | . | 1 | . | 2
O=S(=O)(N[C@H]1CC[C@@H](CCn2cc(-c3ccccn3)nn2)O[C@H]1CO)c1cccc(F)c1 | -3 | . | . | -2 | . | 2
Cc1ccc(CNC(=O)C2(S(=O)(=O)c3ccccc3)CC=CC2)cc1 | 73* | 74 | . | . | -74 | .
O=C1N(CCS(=O)(=O)c2ccccc2)Cc2ccccc2[C@@H]2OC(c3ccc(OCCCO)cc3)=N[C@]12CCS(=O)(=O)c1ccccc1 | . | . | . | 16 | . | 4
C=CCOc1cccc(C(=O)/C=C2/C(=O)Nc3ccccc32)c1 | 0 | -55 | 2 | 54* | 52 | 0
CCOc1ccc(-c2nc(-c3cccnc3)no2)cc1 | -3 | 13 | 47* | . | -23 | .
O=C(N/N=C/c1cn(-c2ccccc2)nc1-c1ccccc1)c1ccco1 | 44* | 50 | . | . | -50 | .
Cc1c(CC(=O)N[C@@H](C)C(=O)O)c(=O)oc2cc3c(cc12)CCC(C)(C)O3 | -2 | 5 | 2 | 3 | 0 | 4
SMILES | esBAF inh | MITF TRPM1 HTS | Wnt act | EWS-Fli block | MITF TRPM1 inh | PAX8 inh HTS
CCC(C)(C)c1ccc(Oc2ccc(N)cc2)cc1 | -82 | -97 | -15 | 65* | 98* | ?
CC1CCCN(C(=O)c2cc3c(=O)n4ccccc4nc3s2)C1 (stereo unspecified) | 62* | 22 | 12 | . | -30 | -76
Cc1c(-c2nc(N)nc(Nc3ccccc3F)n2)oc2ccccc12 | 48* | 122* | . | . | -117 | .
Cc1nc2scc(-c3cccs3)c2c(=O)o1 | . | -13 | . | . | 17 | .
CCSc1nc2ccccc2[nH]1 | 1 | 3 | . | . | -3 | .
CCCN(C)C[C@@H]1Oc2cc(C#C[C@@H](C)O)ccc2S(=O)(=O)N([C@H](C)CO)C[C@@H]1C | 5 | . | . | 5 | . | .
COc1ccc(NC(=O)c2sccc2C)c([N+](=O)[O-])c1 | 55* | 51 | -2 | . | -54 | -135
CN(C)c1ccc(N=Cc2nc(-c3ccccc3)oc2OC(=O)c2ccccc2)cc1 | . | 12 | 35* | . | -10 | -125
CCc1ccccc1NC(=O)CN(C)C(=O)Cn1cnc2ccc(Cl)cc2c1=O | 4 | 4 | -1 | -2 | -3 | -1
COc1ccc(Br)cc1/C=C/C(=O)c1ccc(NC(C)=O)cc1 | . | -81 | -9 | ? | 82* | 105*
C[C@H]1CCCCO[C@H](CN(C)C(=O)Nc2ccc3c(c2)OCO3)[C@@H](C)CN([C@@H](C)CO)C(=O)c2cc(NC(=O)Nc3cccc4ccccc34)ccc2O1 | 5 | . | . | 3 | . | 9
CCC(=O)Nc1ccc2c(c1)C(=O)N(C)C[C@H](OC)[C@@H](C)CN(C(=O)CC1CC1)[C@H](C)CO2 | 0 | . | . | -8 | . | .
Fc1ccccc1CSc1ncnc2c1oc1ccccc12 | 42* | 31 | -4 | . | -29 | .
CCOc1ccc(NC(=O)c2ccco2)cc1 | -5 | 36 | . | . | -42 | .
COc1cc(/C=C2\SC(=Nc3ccccc3OC)NC2=O)ccc1O | 7 | -47 | 0 | 35 | 46 | 71*
Cc1ccccc1S(=O)(=O)N1C[C@@H]2N[C@H](C1)C2c1ccc(-c2cccc(C#N)c2)cc1 (stereo partly specified) | . | . | . | 5 | . | 94*!
CCOC(=O)COc1ccc(/C=C/[N+](=O)[O-])c(OCC(=O)OCC)c1 | . | -91 | . | . | 92* | .
Cc1csc2nc(CCNS(=O)(=O)c3cccs3)cn12 | 53* | 41 | 29 | -59 | -39 | -129
Brc1csc(/C=N/Nc2nc3ccccc3s2)c1 | . | 84* | . | . | -76 | .
Cc1ccc2occ(/C=C/C(=O)c3ccccc3O)c(=O)c2c1 | 51* | 77 | 4 | . | -76 | .
Nc1nnc(SCc2ccc(F)cc2)s1 | -2 | 17 | . | . | -19 | .
Cc1cc(/C=C2/NC(=O)N(c3ccccc3)C2=O)c(C)n1-c1cccnc1 | 71* | 50 | 37* | -69 | -53 | -173
CS(=O)(=O)Nc1ccc2c(c1)[C@@H]1C[C@@H](CC(=O)NCC3CC3)O[C@H](CO)[C@@H]1O2 | -5 | . | . | -12 | . | 1
C[C@@H]1CN([C@H](C)CO)C(=O)c2cc(NS(=O)(=O)c3ccccc3)ccc2O[C@H]1CN(C)Cc1ccc(C(=O)Nc2ccccc2N)cc1 | -3 | . | . | 30 | . | 18
CN1CCN(c2nc(-c3cccs3)nc3ccccc23)CC1 | -2 | -6 | -2 | -7 | 12 | -11
COc1ccc(-n2nc3c(N4CCC(C(=O)NCC(C)c5ccccc5)CC4)nnc(C)c3c2C)cc1 (stereo unspecified) | 9 | -69 | -4 | . | 68* | 57
Cc1ccc(C(=O)Nc2ncc(Cc3ccc(F)cc3)s2)o1 | -1 | 144* | 65* | . | -139 | -159
